Compound activity as filed in PubChem BioAssay.
This is a sample that favours compounds with a hit; in the whole collection about 3.3% have one here.
Efflux pump mplx = blocks antifungal efflux pumps in multiplex yeast assay. AID 485275. hit rate 0.44% among 330,000. inhibition, % at 10 µM. S. cerevisiae Candida pump triplex, Nile Red efflux;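 active = plate passing quality check with inhibition over a set limit, or well fluorescence over plate mean plus 4 SD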;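 also: Nile Red retained in pooled yeast measured as flow cytometry median fluorescence; 0% = buffer negative control and 100% = Enniatin B positive control; higher means more Nile Red kept so more efflux inhibition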
Calb FLC = affects C. albicans growth with fluconazole; hit rate 0.57% among 300,000; C. albicans CaCi-2 (fluconazole-resistant clinical isolate) + fluconazole, Alamar Blue growth, 48 h; growth inhibition, % (concentration not given with the values); AID 1979;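 active = growth inhibition above about 58% in most replicates, limit read from the data, passing the limit was not always enough; inconclusive = exactly half the replicates above a set limit; inactive = most replicates below a set limit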;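 also: all wells also contain fluconazole at 8 µg/ml as a sub-toxic cotreatment; 0% = median of DMSO wells and 100% = median of geldanamycin control wells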
Cl transport mod = KCC2 (human) Cl- transport modulation | Q9H2X9 | KCC2 cells, thallium flux FluoZin-2 fluorescence | B-score of Tl+ flux slope (higher = more flux/activation; lower = inhibition) at 10 µM | hit rate 2.2% among 190,000 | AID 1456;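 active = thallium flux slope and its plate-corrected score both differing from the plate sample mean at a set confidence after two filtering rounds, in either direction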;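 also: slope of fluorescence scaled to starting intensity during 10 to 20 s after thallium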
PHOSPHO1 inh = inhibitors of human PHOSPHO1 phosphatase; Q8TCT1; recombinant PHOSPHO1, absorbance phosphatase assay; inhibition, % at 13.3 µM; hit rate 1.1% among 290,000; AID 1565; in the data active = inhibition above about 60%
H9c2 protect = modulators protecting cardiomyocytes from myocardial damage; protection from H2O2 cell death, % at 20 µM; hit rate 0.63% among 360,000; H9c2 cardiomyocytes, H2O2 injury protection, ATPLite, 2 h;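 active = compounds giving at least 50% protection of heart cells from peroxide-induced death in the single-dose screen, raw or plate-pattern-corrected value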;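 also: 0% = DMSO wells with peroxide and 100% = DMSO wells without peroxide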
Yeast cmpd fluor = flagged as fluorescent in efflux inhibitor counter-screen | shares compounds with Efflux pump mplx | S. cerevisiae AD/pABC3, compound fluorescence, flow cytometry | fluorescence ratio to DMSO, % at 10 µM | hit rate 4% among 1,700 | AID 588517;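 active = fluorescence ratio to DMSO above its plate's cutoff, the plate mean ratio plus 5 SD, cut at about 210% in these data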;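 also: unstained yeast with no Nile Red so the signal is compound autofluorescence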
Mdr1 pump inh = blocks the Candida albicans Mdr1 efflux pump in yeast; shares compounds with Efflux pump mplx; S. cerevisiae AD/CaMDR1, Nile Red efflux, flow cytometry; inhibition, % at 10 µM; hit rate 1% among 1,700; AID 588518; in the data active = inhibition above about 26%;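 also: 0% = DMSO vehicle and 100% = reference inhibitor; higher means more Nile Red retained so more efflux inhibition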
Cdr2 pump inh = blocks the Candida albicans Cdr2 efflux pump in yeast; shares compounds with Efflux pump mplx; S. cerevisiae AD/CaCDR2, Nile Red retention, flow cytometry; Nile Red retention ratio vs DMSO, % at 10 µM; hit rate 4% among 1,700; in the data active = Nile Red retention ratio vs DMSO above about 190%;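 also: higher ratio means more blocking of Cdr2 efflux of the dye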
Cdr1 pump inh = blocks the Candida albicans Cdr1 efflux pump in yeast; hit rate 1% among 1,700; S. cerevisiae AD/CaCDR1, Nile Red efflux, flow cytometry; shares compounds with Efflux pump mplx; inhibition, % at 10 µM;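 active = inhibition above the screen-wide mean plus twice its standard deviation, cut at about 32% in these data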
The depositor's hits bear a star; i = inactive; ? = inconclusive; . = no result shown; + = active, no number.

SMILES	Efflux pump mplx	Calb FLC	Cl transport mod	PHOSPHO1 inh	H9c2 protect	Yeast cmpd fluor	Mdr1 pump inh	Cdr2 pump inh	Cdr1 pump inh
Cc1nn(-c2ccc([N+](=O)[O-])cc2)c2c1C(c1cccc(Br)c1)N1C(=N2)C(=O)Nc2ccccc21 (centres undefined)	1	11	-0.71	4	56*	109	0	103	0
Cc1cc(C)c(NC(=O)Cn2c(=O)n(Cc3ccco3)c(=O)c3ccccc32)c(C)c1	1.1*	4	1	-4	18	100	0	97	0
CCc1nc2oc3ccccc3c(=O)c2c(=O)n1Cc1ccccc1	0	22	.	12	5	.	.	.	.
Cc1ccc(Nc2n[nH]c(=S)s2)cc1C	.	.	.	.	-4	.	.	.	.
COC(=O)[C@@H](NC(=O)NCc1cccs1)C(C)C	0	-7	.	2	4	.	.	.	.
CNC(=S)NNC(=O)c1sccc1OCc1ccc(Cl)cc1Cl	0	28	.	12	0	.	.	.	.
NS(=O)(=O)c1ccc(CCNC(=O)c2cc(-c3ccccc3)nc3ccccc23)cc1	21*	10	0.38	-7	21	108	0	94	0
CCCC(=O)Nc1ccc(C(=O)NNC(=O)c2cccs2)cc1	11*	-5	.	18	9	89	0	96	0
N#C/C(=C\c1ccccn1)c1nc2ccccc2s1	1.6*	6	0.33	28	-3	160	0	247*	1
O=C(O)c1cc(S(=O)(=O)N2CCCCC2)ccc1N1CCCC1	0	.	.	.	1	.	.	.	.
CCN(CC(=O)Nc1ccc2c(c1)OCCO2)C(=O)/C=C/c1ccc([N+](=O)[O-])cc1	0	.	.	.	0	.	.	.	.
Cc1nnc(NC(=O)c2sc3nc(-c4cccs4)cc(C(F)(F)F)c3c2N)s1	1.3*	21	-0.74	37	0	131	0	137	0
CCC(=O)N1CCc2cc(Br)cc(S(=O)(=O)N3CCCCC3CC)c21 (centres undefined)	0	?	.	3	-6	.	.	.	.
COc1cccc(OC)c1C(=O)Nc1ccc(C(=O)NCc2ccccc2)cc1	0	-8	.	33	3	.	.	.	.
CCCC1=NN2C(=N)/C(=C\c3cc(C)n(Cc4ccccc4)c3C)C(=O)N=C2S1	0	2	1	46	-3	.	.	.	.
O=C1/C(=C/c2ccc(O)c(O)c2)Oc2cc(O)ccc21	2.4*	.	-0.051	4	12	103	0	153	0
O=C(Nc1nnc(-c2ccc(F)cc2)s1)Nc1ccccc1F	0.8*	-8	-0.56	28	4	102	0	108	0
CC(C)Sc1cc(N2CCCC2)nc(-c2ccccc2Cl)n1	0	13	-0.38	7	-9	161	0	105	0
Cc1nc2ccccc2nc1SCC(=O)N1CCC(C)CC1	0	2	.	28	-7	.	.	.	.
CC1CCCCN1C(=O)C1CCCCN1S(=O)(=O)c1cccc([N+](=O)[O-])c1 (centres undefined)	0	9	-0.82	28	-1	.	.	.	.
CCOc1ccccc1NC(=O)COC(=O)c1ccc2ccccc2n1	0	.	.	.	-5	.	.	.	.
COc1cc(/C=C(\C#N)C(=O)c2c[nH]c3ccccc23)cc(OC)c1O	0.9*	25	-2.9	-2	31	126	0	106	0
COc1ccc(Nc2nc3ccccc3c(=O)s2)c(OC)c1	0	-2	0.54	16	2	.	.	.	.
O=C(O)c1cc2c(ncc3c(=O)n(-c4ccccc4)[nH]c32)s1	.	.	.	.	-1	.	.	.	.
Cc1ccnc(N2C(=O)c3cccc4c([N+](=O)[O-])ccc(c34)C2=O)c1	0.9*	15	.	-3	-25	216	1	129	1
Cc1ccc2cc(CN(C(=O)c3ccco3)c3ccccc3)c(=O)[nH]c2c1	0	-4	-0.055	16	-11	.	.	.	.
